# PK Bst: alters activity of Bacillus stearothermophilus pyruvate kinase; purified pyruvate kinase, luminescence ATP production; ribose 5-phosphate activator present at AC10; Potency, µM; hit rate 1.2% among 51,000; AID 361; in the data active = potency below about 11 µM; inconclusive = mostly about 12 µM to 25 µM;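 the screen sought inhibitors and activators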
# TSHR ag: activates the human thyroid stimulating hormone receptor; hit rate 0.48% among 73,000; Potency, µM (series often up to 57.1 µM), most hits filed as activators; HEK293-CNG-TSHR cells (CNG channel as cAMP sensor), membrane potential dye, cAMP; active = well fitted activation curve with a large enough effect in the main read-out, with a control signal flat, not every such curve was filed as active; inconclusive = small, poorly fitted or top-dose-only effect, or a change in a side signal; inactive = no such curve, though single readings can be large or run the other way; reference of the percent scale not stated here;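 also: the control signal comes from parental cells without the receptor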
#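 HEK 293 cells stably expressing TSHR and a modified CNG channel, with CNG-only parental cells as counterscreen, were preloaded 60 min at room temperature with membrane potential dye containing 100 uM RO 20-1724. Compound exposure was 30 min, and depolarization was read as fluorescence at 590 nm.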
# Ub-GFP proteasome: proteasome inhibitors stabilizing ubiquitin-GFP reporter; AID 526; Ubiquitin-GFP reporter cells, proteasome inhibition, GFP fluorescence; response scale: untreated = 0%, 10 µM MG-132 = 100%; Potency, µM (series often up to 45.9 µM), actives largely listed as activators; 67,000 tested, under 10 active; active = well fitted activation curve with a large enough effect, not every such curve was filed as active; inconclusive = small, poorly fitted or top-dose-only effect, or another doubt; inactive = no such curve, though single readings can be large or run the other way
#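 U2OS Ub(G76V)-GFP reporter; O/N plating, 0.5% FBS; cpd 46 uM–2.9 nM, 4 h, 37 °C; GFP+ cell count, 488/515 nm; norm. to basal vs 10 uM MG-132; CRC fit.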
# HEK293 cAMP ctrl: parental HEK293 cAMP activation (counter-screen); AID 938; Potency, µM (series often up to 57.1 µM), actives largely listed as activators; parental HEK293 CNG cAMP sensor, membrane potential fluorescence; hit rate 2.5% among 73,000; also: nearly all actives have a fitted effect of over 55% in size
#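 Parental HEK 293 cells stably expressing a cAMP-gated CNG channel were loaded with membrane potential dye containing 100 uM RO 20-1724 for 60 min. Compound added for 30 min; depolarization read as fluorescence intensity at 590 nm.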
# GBA activity: human lysosomal glucosylceramidase modulation. P04062. purified enzyme, resorufin glucoside fluorescence (screen aimed at inhibitors), 20 min. Potency, µM. hit rate 1.1% among 48,000. AID 360; in the data active = potency below about 15 µM; inconclusive = mostly about 16 µM to 33 µM;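 also: the screen sought inhibitors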
# Target sequence (P04062 whole entry, looked up): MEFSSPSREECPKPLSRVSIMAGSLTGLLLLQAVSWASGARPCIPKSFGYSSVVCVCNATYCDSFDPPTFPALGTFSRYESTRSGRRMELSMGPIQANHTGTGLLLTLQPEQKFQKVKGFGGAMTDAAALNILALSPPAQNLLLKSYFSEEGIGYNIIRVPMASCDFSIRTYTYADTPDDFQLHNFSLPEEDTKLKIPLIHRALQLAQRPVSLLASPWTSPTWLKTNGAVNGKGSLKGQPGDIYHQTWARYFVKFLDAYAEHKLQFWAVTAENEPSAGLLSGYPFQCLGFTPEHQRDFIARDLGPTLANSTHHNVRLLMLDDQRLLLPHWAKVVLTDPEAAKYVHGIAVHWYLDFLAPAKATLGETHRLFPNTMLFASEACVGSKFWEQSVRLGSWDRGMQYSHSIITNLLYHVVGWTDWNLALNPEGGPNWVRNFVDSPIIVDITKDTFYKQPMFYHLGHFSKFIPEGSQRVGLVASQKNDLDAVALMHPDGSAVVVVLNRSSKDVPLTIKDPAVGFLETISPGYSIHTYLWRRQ
#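 Compounds titrated against 0.2 nM normal enzyme, 30 uM resorufin beta-D-glucopyranoside substrate, citrate/phosphate buffer with taurocholate and tween-20, pH 5.9. Reaction ran 20 min at room temperature; fluorescence (Ex 548/Em 600) gave AC50.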
# USP2a inhib: inhibitors of human ubiquitin-specific protease USP2a. O75604. USP2a enzymatic assay, qHTS inhibition. AID 927. hit rate 0.1% among 60,000. Potency, µM (top dose mostly 38.3 µM), most hits filed as inhibitors; also: nearly all actives have a fitted effect of over 60% in size
#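 USP2 core (20nM final) preincubated 30 min RT with compound, then Ub-PLA2 20nM and NBD C6-HPC 20uM final added; buffer 20mM Tris-HCl pH 8.0, 2mM CaCl2. Fluorescence Ex 460/Em 535 read at 0 and 2.5 h; normalized to NEM.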
# Numbers stand for hits; n = inactive; u = inconclusive; x = no result given; [ ] = dose if it differs, or a comment. An excerpt weighted towards active compounds, which were near 4.1% of everything screened. Unless noted, calls follow the shape of the dose curve; as a rule, active = well fitted curve in the direction sought with a large enough effect; inconclusive = small, poorly fitted or top-dose-only effect, or another doubt; inactive = no such curve, though single readings can be large; an effect the other way counts as inactive or inconclusive.
SMILES,PK Bst,TSHR ag,Ub-GFP proteasome,HEK293 cAMP ctrl,GBA activity,USP2a inhib
CCOc1cc(CN2CCSCC2)ccc1O,x,u,n[9.17 µM],0.032µM,x,n[7.66 µM]
COc1cc(NC(=O)c2ccc(NS(=O)(=O)c3c(C)noc3C)cc2)cc(OC)c1,n,n,n,n,11,n
CCN(CC)S(=O)(=O)c1ccc(-c2nnco2)cc1,n,n,n,n,n,n
N=c1ccn2c(n1)O[C@@H]1[C@@H](O)[C@H](CO)O[C@H]12,x,n,n,n,x,n
CCCCOCCOCCSC#N,x,n,x,n,x,x
COc1ccccc1-c1cc(C(=O)Nc2cc(C)on2)no1,n,n[11.4 µM],n,n,n,n
N#Cc1cccc(-c2nccc(NCc3cccnc3)n2)c1,x,n,n,n,x,n
Cc1ccc(/C=N/c2sc3c(c2C#N)CCC3)s1,4.3,n,n,n,11,n
Clc1ccc(-n2nnnc2-c2ccccc2)cc1Cl,x,u,n,25µM,x,n
CC1CC(C)CN(c2oc(-c3ccco3)nc2C#N)C1 (centres undefined),n,u,n,15.8µM,n,n
NC(N)=NC(N)=Nc1ccc(C(=O)O)cc1,x,n[11.4 µM],n[9.17 µM],n[11.4 µM],x,x
COc1cccc(-c2nn(C)c3sc(C(=O)N4CCN(c5ccccn5)CC4)cc23)c1,7.3,u,n,u,n,n
O=S(=O)(c1ccccc1)N1CCC[C@@]2(CCN(c3ccncc3)C2)C1,x,u,n,u,x,n
Cc1cc(C(=O)COc2ccc(-c3nnco3)cc2)c(C)n1Cc1ccccc1,n,u,n,13µM,u,n
N/N=C1/c2ccccc2N[C@H]1OC(=O)Nc1ccccc1,x,n[11.4 µM],n[9.17 µM],n[11.4 µM],x,x
CCc1ccc2oc(-c3cc(N)ccc3Cl)nc2c1,2.87,n,n,n,n,n
CN(C)c1nc(NCc2ccccc2)nc(Oc2ccc(=O)[nH]n2)n1,n,20µM,n,n,n,n
COCCN(C(=O)Cn1nnc2ccccc21)C(C(=O)NC1CCCC1)c1cccc(OC)c1OC (centres undefined),n,u,n,20µM,n,n
c1cncc(-c2cncnc2NC2CCNCC2)c1,x,n,n,n,x,n
CC1(c2ccncc2)Nc2ccccc2-c2nc3ccccc3n21 (centres undefined),n,25µM,n,n,n,n
COc1ccc2[nH]cc(CCNc3cc(-c4ccccc4OC)ncn3)c2c1,x,n,n,n,x,n
O=C(Nc1ccccc1)N1CCCC(c2nc(-c3cccs3)no2)C1 (centres undefined),n,n,n,n,0.71,n
Fc1ccc(-c2nc3nc4ccccc4nc3n2Cc2ccco2)cc1,n,u,n,u,n,n
CC(=O)C(Sc1nn(C)c(=S)s1)C(=O)Nc1ccccc1 (centres undefined),n,u,n,20µM,x,n
CCCC(=O)Nc1ccc(-c2nc3cc(C)c(C)cc3o2)c(O)c1,x,n,n,n,x,n
SMILES,PK Bst,TSHR ag,Ub-GFP proteasome,HEK293 cAMP ctrl,GBA activity,USP2a inhib
Cn1cc(S(=O)(=O)Nc2ccc(F)cc2F)c(=O)n(C)c1=O,x,2.51µM,n,n,x,x
COc1ccccc1N/C(N)=N/c1nc(CSc2ccc(C)cc2)cc(=O)[nH]1,n,n,n,n,x,n
COC(=O)c1cn(NC(=O)c2ccncc2)c(=O)c2ccccc12,n,n,n,n,n,n
Nc1ccc2oc(-c3ccccn3)nc2c1,x,n,n,n,n,x
Cc1cccc(NC(=O)c2ccc(NS(=O)(=O)c3c(C)noc3C)cc2)c1,n,n,n,n,12,n
COC(=O)c1ccccc1NC(=O)c1cc2sccc2n1C,n,n,n,n,n,n
CC1(C)CNC(=O)c2sc(N3CCCCC3)nc2C1,n,u,n,20µM,n,n
CN(N=O)c1ccc(/C=C\c2ccnc3ccccc23)cc1,x,n[11.4 µM],n[9.17 µM],n[11.4 µM],x,x
O=C1C=CC2=C3c4cc(O)c(O)cc4CC3(O)COC2=C1O (centres undefined),x,x,x,x,x,10µM
O=[N+]([O-])c1cc(Cl)c(Cl)c(Cl)c1Cl,x,n,x,n,x,x
C1CCC(c2nn3c(-c4n[nH]c5c4CCC5)nnc3s2)CC1,n,u,n,32µM,n,n
C[C@@H]1CCCN(CP(=O)(c2ccccc2)c2ccccc2)C1,x,n[11.4 µM],n[9.17 µM],n[11.4 µM],x,x
NC1=NC2(CCCCC2)n2c(nc3ccccc32)N1,n,n,n,n,n,n
C#C[C@]1(O)CCC2C3CCC4=Cc5oncc5C[C@@]4(C)C3CC[C@@]21C (some centres undefined),x,x,x,x,x,n
CCOC(=O)C1=C(C)Nc2nc(C)nn2C1c1ccc(OC)c(OC)c1 (centres undefined),x,u,n,1.6µM,x,x
O=C(O)/C=C(/c1ccccc1)C(F)(F)F,x,n,n,n,x,n
CC(=O)Oc1ccc2occ(C(=O)c3cccs3)c2c1,x,u,n,25µM,x,n
O=C(c1ccco1)N1CCC2(CC1)CN(c1ccccc1)C2,x,n,n,n,x,n
c1ccc(CC2=NCCN2)cc1,x,u,n,u,x,n
CCc1ccccc1,x,n,x,n,x,x
CCN(CC)c1nc(Nc2ccccc2)nc(Oc2ccc(=O)[nH]n2)n1,n,n,n,n,n,n
CN(C)CCC(=O)[C@@]1(O)CC[C@H]2[C@H]3CC=C4C[C@@H](O)CC[C@]4(C)[C@H]3CC[C@]21C,x,n[11.4 µM],n[9.17 µM],n[11.4 µM],x,x
COC(=O)c1cn(NC(=O)C2CCCCC2)c(=O)c2ccccc12,n,u,n,13µM,n,n
CCc1ccc2oc(-c3cc(N)cc(C)c3O)nc2c1,3.55,n,n,n,n,n
O=c1c(-c2ccc(F)c(F)c2)nc2cncnc2n1C1CC1,x,n,n,n,x,n
SMILES,PK Bst,TSHR ag,Ub-GFP proteasome,HEK293 cAMP ctrl,GBA activity,USP2a inhib
COC(=O)[C@@]1(Cc2ccc(OC)cc2)[C@H]2c3cc(C(=O)N(C)C)n(Cc4ccc(OC)c(OC)c4)c3C[C@H]2CN1C(=O)c1ccccc1,x,u,x,16µM,x,x
CSc1nc(N)c2ncn([C@@H]3O[C@@H](COP(=O)(O)OP(=O)(O)OP(=O)(O)O)[C@@H](O)[C@H]3O)c2n1,x,n,n,n,x,n
C=CC1=C(C(=O)O)N2C(=O)C(NC(=O)/C(=N\O)c3csc(N)n3)C2SC1 (centres undefined),x,x,x,x,x,n
Oc1cc(CN2COc3ccccc32)c(O)cc1CNC1CCCCC1,x,n[11.4 µM],n[9.17 µM],n[11.4 µM],x,x
Cc1ccccc1/C=C\C1=NCCN1,x,0.126µM,n,n,x,n
O=C(CN1CCN(S(=O)(=O)c2ccc(Br)cc2)CC1)Nc1ccc(F)cc1F,n,u,n,u,n,n
COc1ccc(-n2nc(C(=O)NCc3ccco3)c3c4ccccc4n(C)c3c2=O)cc1,n,u,n,10µM,n,n
COC(=O)[C@@]1(Cc2ccc(OC)cc2)[C@H]2c3cc(C(=O)N(C)C)n(Cc4cc(F)c(F)c(F)c4)c3C[C@H]2CN1C(=O)c1ccccc1,x,u,x,4µM,x,x
COc1ccc(-c2csc(NCc3ccco3)n2)cc1,4.6,n,n,n,n,n
CC(=O)/C(=C\c1ccccc1F)C(=O)c1ccccc1,x,n[11.4 µM],n[9.17 µM],n[11.4 µM],x,x
CCC/C=C(\CCC)C(NP(=O)(c1ccccc1)c1ccccc1)c1ccc(C(F)(F)F)cc1 (centres undefined),x,u,x,4µM,x,x
